What all share (assay): protein-binding microarray (PBM); PBM: ~300 nM protein, 6 mM HEPES pH 7.8, 80 mM KCl, 0.5 mM EDTA, 0.5 mM EGTA, 6% glycerol, 35 ng/ul poly-dIdC, 1% milk, 1 h, room temperature; Ap Aiptasia and Nv Nematostella (sea anemones) / Co Capsaspora / Aq Amphimedon (sponge) / Dm Drosophila / Hu human; RHD is the Rel homology domain; high values mean tight binding
Holding throughout (conditions): dsDNA, one strand shown

The target of one test is T1, GST-Ap-NF-kB RHD (Exaiptasia pallida (Aiptasia), UniProt A0A913YAJ5 2-422).
T1 sequence: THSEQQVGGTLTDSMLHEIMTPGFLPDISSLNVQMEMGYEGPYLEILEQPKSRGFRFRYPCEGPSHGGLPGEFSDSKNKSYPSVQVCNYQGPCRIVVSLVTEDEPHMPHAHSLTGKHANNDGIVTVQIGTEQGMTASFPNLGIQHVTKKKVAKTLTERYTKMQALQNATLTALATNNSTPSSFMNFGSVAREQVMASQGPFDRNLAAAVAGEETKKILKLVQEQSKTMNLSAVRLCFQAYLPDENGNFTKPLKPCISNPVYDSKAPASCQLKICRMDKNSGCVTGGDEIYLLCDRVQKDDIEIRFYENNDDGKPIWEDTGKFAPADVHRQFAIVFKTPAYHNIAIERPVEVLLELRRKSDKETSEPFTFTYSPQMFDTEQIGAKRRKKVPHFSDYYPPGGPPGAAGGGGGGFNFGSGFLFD

The target in test [1] is T2, GST-Nv-NF-kB (Cys allele) (Nematostella vectensis, UniProt E5G601 2-411).
T2 sequence: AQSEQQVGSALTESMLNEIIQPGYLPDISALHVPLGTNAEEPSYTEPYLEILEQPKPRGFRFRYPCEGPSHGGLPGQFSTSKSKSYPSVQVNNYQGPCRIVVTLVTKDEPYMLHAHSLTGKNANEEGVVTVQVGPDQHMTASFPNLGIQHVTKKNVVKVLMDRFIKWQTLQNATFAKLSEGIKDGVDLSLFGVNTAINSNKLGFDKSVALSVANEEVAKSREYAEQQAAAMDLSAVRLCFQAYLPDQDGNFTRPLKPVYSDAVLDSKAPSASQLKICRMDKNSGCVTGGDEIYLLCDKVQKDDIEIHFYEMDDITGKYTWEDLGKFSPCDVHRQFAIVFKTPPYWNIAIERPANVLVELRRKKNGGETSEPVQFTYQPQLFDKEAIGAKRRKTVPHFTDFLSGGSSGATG

The next test concerns the target T3, GST-Co-NF-kB (Capsaspora owczarzaki, UniProt F1ARL5 200-546).
T3 sequence: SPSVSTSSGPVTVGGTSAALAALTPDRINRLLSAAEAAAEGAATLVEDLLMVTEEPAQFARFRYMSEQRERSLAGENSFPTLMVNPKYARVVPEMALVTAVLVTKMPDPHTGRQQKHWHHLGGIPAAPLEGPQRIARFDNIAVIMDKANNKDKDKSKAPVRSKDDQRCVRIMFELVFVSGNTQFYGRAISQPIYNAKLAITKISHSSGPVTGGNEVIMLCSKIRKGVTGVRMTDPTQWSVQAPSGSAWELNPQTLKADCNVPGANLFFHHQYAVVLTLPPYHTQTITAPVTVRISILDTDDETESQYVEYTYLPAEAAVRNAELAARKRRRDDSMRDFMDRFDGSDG

The target of the next test is T4, GST-Dm-Relish (Drosophila melanogaster, UniProt Q94527 99-473).
T4 sequence: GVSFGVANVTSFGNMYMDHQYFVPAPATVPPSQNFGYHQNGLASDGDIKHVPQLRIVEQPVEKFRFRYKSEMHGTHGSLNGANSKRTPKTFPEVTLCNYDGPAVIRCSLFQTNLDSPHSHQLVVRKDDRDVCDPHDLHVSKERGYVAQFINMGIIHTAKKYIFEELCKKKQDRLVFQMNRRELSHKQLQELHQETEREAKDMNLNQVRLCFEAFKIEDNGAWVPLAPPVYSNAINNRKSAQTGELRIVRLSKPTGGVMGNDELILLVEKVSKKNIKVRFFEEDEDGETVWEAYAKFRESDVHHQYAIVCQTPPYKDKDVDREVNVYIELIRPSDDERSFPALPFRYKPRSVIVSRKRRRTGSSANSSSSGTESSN

The target in another test is T5, GST-Aq-NF-kB (Amphimedon queenslandica, UniProt A9Y5G7 2-389).
T5 sequence: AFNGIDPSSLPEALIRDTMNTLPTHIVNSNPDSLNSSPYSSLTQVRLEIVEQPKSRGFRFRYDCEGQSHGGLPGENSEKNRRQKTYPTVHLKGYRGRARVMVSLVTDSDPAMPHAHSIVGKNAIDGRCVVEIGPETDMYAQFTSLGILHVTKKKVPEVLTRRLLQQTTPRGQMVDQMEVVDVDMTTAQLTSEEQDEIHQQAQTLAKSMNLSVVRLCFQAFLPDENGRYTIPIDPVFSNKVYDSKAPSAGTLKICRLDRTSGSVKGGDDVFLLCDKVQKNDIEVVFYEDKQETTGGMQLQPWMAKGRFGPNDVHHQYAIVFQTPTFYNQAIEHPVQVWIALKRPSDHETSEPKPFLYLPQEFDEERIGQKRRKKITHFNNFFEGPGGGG

A further test concerns the target GST-Hu-p50 (Homo sapiens, UniProt P19838 7-356).
Test [2] concerns the target T6, GST-Nv-NF-kB (Ser allele) (Nematostella vectensis, UniProt A7UNT2 2-411).
T6 sequence: T2 sequence with Q21R, C66S, S207N, E215Q, V217A, E225K, A268E, D399E

Numbering of substitutions follows the chain as printed.

Sequence of GST-Hu-p50 (P19838 7-356): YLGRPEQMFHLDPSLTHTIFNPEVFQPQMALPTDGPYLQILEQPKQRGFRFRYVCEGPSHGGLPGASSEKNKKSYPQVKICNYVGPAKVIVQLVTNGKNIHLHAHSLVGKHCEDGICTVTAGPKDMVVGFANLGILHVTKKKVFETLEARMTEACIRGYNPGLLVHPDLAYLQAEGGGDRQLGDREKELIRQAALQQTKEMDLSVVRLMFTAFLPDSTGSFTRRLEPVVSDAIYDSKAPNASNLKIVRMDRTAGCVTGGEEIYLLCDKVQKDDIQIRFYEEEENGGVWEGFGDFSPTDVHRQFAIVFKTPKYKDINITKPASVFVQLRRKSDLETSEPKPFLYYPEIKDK

As for “CCGATTAACATCAAAATACCCCTTGATGTTAATCGGGTCTTGATTCGCTTGACGCTGCTG”, the binding signal turned out to be 6.2 z-score with GST-Ap-NF-kB RHD; 6.38 z-score in test [1]; 4.02 z-score in the test with GST-Co-NF-kB; 5.65 z-score in the test with GST-Dm-Relish; 6.58 z-score in the test with GST-Aq-NF-kB; 6.17 z-score with GST-Hu-p50.

Take “CCGATTAACATCAGAAACTCCCATGATGTTAATCGGGTCTTGATTCGCTTGACGCTGCTG”: the binding signal with GST-Ap-NF-kB RHD amounted to 3.34 z-score; in test [1], 3.45 z-score; in test [2] it was 2.93 z-score; in the test with GST-Dm-Relish, 3.38 z-score; in the test with GST-Aq-NF-kB, 3.7 z-score; with GST-Hu-p50 it was 2.9 z-score.

“CCGATTAACATCAAAAAAGTACCTGATGTTAATCGGGTCTTGATTCGCTTGACGCTGCTG”: the binding signal was 4.63 z-score in the test with GST-Ap-NF-kB RHD; 7.84 z-score in test [1]; 11.4 z-score in test [2]; 9.37 z-score with GST-Dm-Relish; 5.47 z-score in the test with GST-Aq-NF-kB; 5.8 z-score with GST-Hu-p50.

“CCGATTAACATCAAGGAATTCCCTGATGTTAATCGGGTCTTGATTCGCTTGACGCTGCTG”: the binding signal with GST-Ap-NF-kB RHD came to 6.83 z-score; in test [1], 7.7 z-score; with GST-Co-NF-kB, 4.22 z-score; with GST-Dm-Relish, 8.03 z-score; with GST-Aq-NF-kB, 8.14 z-score; with GST-Hu-p50, 5.07 z-score.

As to “CCGATTAACATCAAGGGGGGTTATGATGTTAATCGGGTCTTGATTCGCTTGACGCTGCTG”, the binding signal in the test with GST-Ap-NF-kB RHD was found to be 5.81 z-score; in test [1], 4.63 z-score; with GST-Co-NF-kB it was 3.05 z-score; with GST-Dm-Relish, 7.12 z-score; in the test with GST-Aq-NF-kB, 5.77 z-score; with GST-Hu-p50, 5.59 z-score.

“CCGATTAACATCAGAAATACCCATGATGTTAATCGGGTCTTGATTCGCTTGACGCTGCTG”: the binding signal is 4.24 z-score with GST-Ap-NF-kB RHD; 5.32 z-score in test [1]; 1.74 z-score with GST-Co-NF-kB; 3 z-score with GST-Dm-Relish; 4.73 z-score in the test with GST-Aq-NF-kB; 5.12 z-score with GST-Hu-p50.

Consider “CCGATTAACATCAAACATCCCCCTGATGTTAATCGGGTCTTGATTCGCTTGACGCTGCTG”, for which the binding signal with GST-Ap-NF-kB RHD came out at 6.59 z-score; in test [1], 6.38 z-score; with GST-Co-NF-kB, 5.97 z-score; with GST-Dm-Relish it was 6.53 z-score; in the test with GST-Aq-NF-kB it was 6.6 z-score; with GST-Hu-p50, 5.44 z-score.

With “CCGATTAACATCAGGCGTTCCCCTGATGTTAATCGGGTCTTGATTCGCTTGACGCTGCTG”, the binding signal in the test with GST-Ap-NF-kB RHD was 5.26 z-score; in test [1] it was 6.01 z-score; with GST-Co-NF-kB it was 3.98 z-score; with GST-Dm-Relish, 6.34 z-score; in the test with GST-Aq-NF-kB it was 5.53 z-score; in the test with GST-Hu-p50, 4.27 z-score.

“CCGATTAACATCAGGGGGGAGAATGATGTTAATCGGGTCTTGATTCGCTTGACGCTGCTG”: the binding signal was found to be 6 z-score in the test with GST-Ap-NF-kB RHD; 4.08 z-score in test [1]; 7.95 z-score with GST-Co-NF-kB; 3.85 z-score in the test with GST-Dm-Relish; 4.82 z-score with GST-Aq-NF-kB; 6.41 z-score with GST-Hu-p50.

Turning to “CCGATTAACATCAGGGGGAGCACTGATGTTAATCGGGTCTTGATTCGCTTGACGCTGCTG”, the binding signal with GST-Ap-NF-kB RHD amounted to 5.93 z-score; in test [1] it was 3.91 z-score; with GST-Co-NF-kB, 6.25 z-score; in the test with GST-Dm-Relish, 7.14 z-score; in the test with GST-Aq-NF-kB, 5.5 z-score; in the test with GST-Hu-p50, 4.89 z-score.

Consider “CCGATTAACATCAGAACATCCCCTGATGTTAATCGGGTCTTGATTCGCTTGACGCTGCTG”, for which the binding signal turned out to be 6.05 z-score with GST-Ap-NF-kB RHD; 6.64 z-score in test [1]; 3.09 z-score with GST-Co-NF-kB; 6.69 z-score with GST-Dm-Relish; 5.97 z-score with GST-Aq-NF-kB; 5.45 z-score with GST-Hu-p50.

On to “CCGATTAACATCATGTATGCCCCTGATGTTAATCGGGTCTTGATTCGCTTGACGCTGCTG”, for which the binding signal in the test with GST-Ap-NF-kB RHD was 1.68 z-score; in test [1] it was 1.71 z-score; in the test with GST-Co-NF-kB, 1.24 z-score; with GST-Dm-Relish, 1.12 z-score; in the test with GST-Aq-NF-kB, 2.51 z-score; in the test with GST-Hu-p50, 1.27 z-score.

For “CCGATTAACATCAAGAGTCCCCCTGATGTTAATCGGGTCTTGATTCGCTTGACGCTGCTG”, the binding signal with GST-Ap-NF-kB RHD amounted to 7.54 z-score; in test [1], 5.23 z-score; in the test with GST-Co-NF-kB it was 5.05 z-score; with GST-Dm-Relish it was 5.74 z-score; with GST-Aq-NF-kB, 5.26 z-score; with GST-Hu-p50 it was 5.46 z-score.

(Values after paper PMC5700166.)
